Vaccinia stage = blocks a specific stage of Vaccinia orthopoxvirus infection, primary screen, cell-based, single point; Vaccinia-infected cells, mCherry/Venus stage reporter fluorescence; stronger effect = lower value; activity change (mCherry), % (test concentration not listed); 0.01% of 89,000 active; AID 1053133, 2014; in the data active = activity change below about -37%, passing the limit was not always enough; tested in A549 cells
A number is an active result. Shown is part of a subset that was picked to be rich in hits.

How did C[C@@H]1CN([C@@H](C)CO)C(=O)c2cc(NS(=O)(=O)c3ccc(F)cc3)ccc2O[C@@H](C)CCCCO[C@@H]1CN(C)Cc1ccc(C(=O)O)cc1 do in these assays?
Vaccinia stage: inactive

What do the screens show for `CN(C)C(=O)c1ccc(-c2cccc(-c3nc(C(=O)NCc4ccccc4)cc4c3[C@@H](CCO)N([S@](=O)C(C)(C)C)C4)c2)cc1`?
Vaccinia stage: inactive

What do the screens show for `O=C(C[C@@H]1CC[C@@H]2[C@H](COC[C@H](O)CN2Cc2nccs2)O1)NCc1ccc(-c2ccccc2)cc1`?
Vaccinia stage: inactive

Results for CC(=O)N[C@H]1CC[C@@H](CC(=O)NCC2CCCCC2)O[C@@H]1CO ?
Vaccinia stage: inactive

How did Cc1noc(C)c1NC(=O)Nc1ccc2c(c1)C(=O)N([C@@H](C)CO)C[C@@H](C)[C@@H](CN(C)S(=O)(=O)c1ccc(Cl)cc1)OCCCC[C@H](C)O2 do in these assays?
Vaccinia stage: inactive

Results for O=C(N[C@H]1CC[C@@H](CC(=O)N2CCCCC2)O[C@H]1CO)c1cccc(F)c1 ?
Vaccinia stage: inactive

What do the screens show for `O=C(CN1CCOCC1)NCC[C@H]1CC[C@@H](NC(=O)c2ccc3c(c2)OCO3)[C@@H](CO)O1`?
Vaccinia stage: inactive

How did C[C@H]1CN([C@@H](C)CO)C(=O)c2cc(-c3cncnc3)cnc2O[C@H]1CN(C)Cc1ccc(F)cc1 do in these assays?
Vaccinia stage: inactive

What do the screens show for `CN(C)C(=O)c1ccc(-c2cccc(-c3nc(C(=O)NC4CCCCC4)cc4c3[C@@H](CCO)N([S@](=O)C(C)(C)C)C4)c2)cc1`?
Vaccinia stage: -51

How did COc1ccc(NC(=O)N[C@@H]2CC[C@H](CC(=O)NC3CCCCC3)O[C@@H]2CO)cc1 do in these assays?
Vaccinia stage: inactive

How did CN(C)C(=O)c1ccc(-c2cccc(-c3nc(C(=O)NC4CCC4)cc4c3[C@@H](CCO)N([S@](=O)C(C)(C)C)C4)c2)cc1 do in these assays?
Vaccinia stage: inactive

How did CCCN1C[C@H](C)[C@H](OC)CN(C)C(=O)c2ccc(NC(=O)c3cccc(OC)c3)cc2OC[C@H]1C do in these assays?
Vaccinia stage: inactive

Results for COC(=O)[C@@H]1[C@@H](CO)[C@@H]2Cn3c(ccc(/C=C/c4ccccc4)c3=O)[C@@H]2N1C(=O)C1CCCC1 ?
Vaccinia stage: inactive

What do the screens show for `CN(C)C(=O)c1ccc(-c2cccc(-c3nc(C(=O)NCc4ccccc4)cc4c3[C@H](CCO)N([S@@](=O)C(C)(C)C)C4)c2)cc1`?
Vaccinia stage: inactive

How did C/C=C/c1ccc([C@@H]2[C@H](CO)N(C(C)=O)C23CN(S(C)(=O)=O)C3)cc1 do in these assays?
Vaccinia stage: inactive

Results for CN1C(=O)c2cc(NC(=O)C3CCCCC3)ccc2OC[C@H]2O[C@H](CC(=O)NCCc3ccncc3)CC[C@H]21 ?
Vaccinia stage: inactive

What do the screens show for `C[C@H](CO)N1C[C@H](C)[C@@H](CN(C)C(=O)Cc2cccnc2)Oc2ncc(/C=C/c3ccccc3)cc2C1=O`?
Vaccinia stage: inactive

How did CCCNC(=O)N1CC2(C1)[C@@H](c1ccccc1)[C@@H](CO)N2C(=O)C1CCCC1 do in these assays?
Vaccinia stage: inactive

What do the screens show for `COc1ccc2c3c(n(C)c2c1)[C@H](CO)N(C(=O)NC(C)C)CC31CN(CC2CC2)C1`?
Vaccinia stage: inactive

What do the screens show for `O=C(C1CC1)N1CCCCN2[C@H](CO)[C@H](c3ccc(C#CC4(O)CCCC4)cc3)[C@@H]2C1`?
Vaccinia stage: inactive

How did COCC#Cc1cnc2c(c1)C(=O)N([C@H](C)CO)C[C@@H](C)[C@@H](CN(C)S(=O)(=O)c1ccccc1)O2 do in these assays?
Vaccinia stage: inactive

How did CCCN1[C@@H]2c3ccc(C4=CCCC4)c(=O)n3C[C@@H]2[C@@H](CO)[C@@H]1C(=O)NCC do in these assays?
Vaccinia stage: inactive

What do the screens show for `CO[C@H](CN(C)C(=O)c1ccc2c(c1)OCO2)[C@H](C)CN([C@@H](C)CO)S(=O)(=O)c1ccc(F)cc1`?
Vaccinia stage: inactive

What do the screens show for `CN(C)C(=O)C[C@@H]1CC[C@H]2[C@@H](COc3ccc(NC(=O)c4ccc(F)c(F)c4)cc3C(=O)N2C)O1`?
Vaccinia stage: inactive

Results for CCCN1[C@H](C(=O)NCC2CC2)[C@@H](CO)[C@@H]2Cn3c(ccc(-c4ccccc4)c3=O)[C@@H]21 ?
Vaccinia stage: inactive

Results for COc1ccccc1-c1ccc([C@@H]2[C@@H](CO)N(C(=O)C3CC3)C23CN(C(C)=O)C3)cc1 ?
Vaccinia stage: inactive

Results for COc1ccc(CN2CC3(CN(C(C)=O)C3)c3c([nH]c4cc(OC)ccc34)[C@@H]2CO)cc1 ?
Vaccinia stage: inactive

How did CN1c2ccc(-c3cccc(C#N)c3)cc2[C@@H]2[C@@H](CCN2S(=O)(=O)c2ccccc2)[C@@H]1CO do in these assays?
Vaccinia stage: inactive

Results for Cc1cc(C(=O)Nc2cccc3c2O[C@H](CN(C)S(=O)(=O)c2cccs2)[C@H](C)CN([C@H](C)CO)C3=O)n(C)n1 ?
Vaccinia stage: inactive

How did O=C(Nc1ccc(F)cc1)N[C@@H]1CC[C@@H](CCNC(=O)c2ccccc2F)O[C@H]1CO do in these assays?
Vaccinia stage: inactive

What do the screens show for `CNC[C@H]1Oc2ccc(NC(=O)C3CC3)cc2CC(=O)N([C@@H](C)CO)C[C@H]1C`?
Vaccinia stage: inactive

How did CCNC(=O)C[C@H]1CC[C@H]2[C@@H](COc3ccc(NC(=O)Cc4ccccc4)cc3C(=O)N2C)O1 do in these assays?
Vaccinia stage: inactive

Results for CN(C)C(=O)c1ccc(-c2cccc(-c3nc(C(=O)NC4CCCC4)cc4c3[C@H](CCO)N([S@@](=O)C(C)(C)C)C4)c2)cc1 ?
Vaccinia stage: -36

How did CN(C)C(=O)c1ccc(-c2cccc(-c3nc(C(=O)NC4CCCC4)cc4c3[C@@H](CCO)N([S@](=O)C(C)(C)C)C4)c2)cc1 do in these assays?
Vaccinia stage: inactive

Results for C[C@@H]1CCCCO[C@@H](CN(C)C(=O)Nc2ccc(C(F)(F)F)cc2)[C@H](C)CN([C@H](C)CO)C(=O)c2cc(NC(=O)NC3CCCCC3)ccc2O1 ?
Vaccinia stage: inactive

Results for Cc1noc(C)c1NC(=O)Nc1cccc2c1O[C@@H](CN(C)S(=O)(=O)c1cccs1)[C@@H](C)CN([C@@H](C)CO)C2=O ?
Vaccinia stage: inactive

Results for Cc1ccc(S(=O)(=O)N(C)C[C@H]2Oc3cc(C#Cc4ccncc4)ccc3S(=O)(=O)N([C@@H](C)CO)C[C@H]2C)cc1 ?
Vaccinia stage: -46

What do the screens show for `CC(C)C#Cc1cnc2c(c1)C(=O)N([C@H](C)CO)C[C@H](C)[C@@H](CN(C)C(=O)c1cccnc1)O2`?
Vaccinia stage: inactive

Results for CO[C@H](CN(C)C(=O)C1CC1)[C@H](C)CN(C(=O)Nc1ccc(C(F)(F)F)cc1)[C@@H](C)CO ?
Vaccinia stage: inactive

Results for COc1ccc(S(=O)(=O)N(C)C[C@H]2OCCCC[C@H](C)Oc3ccc(NS(=O)(=O)c4cn(C)cn4)cc3C(=O)N([C@H](C)CO)C[C@@H]2C)cc1 ?
Vaccinia stage: inactive

What do the screens show for `O=C(CC1CC1)N1[C@H](CO)[C@H](c2ccccc2)C12CN(Cc1cc(F)ccc1F)C2`?
Vaccinia stage: inactive

What do the screens show for `CC(C)NC(=O)N(C)C[C@@H]1Oc2c(NC(=O)C3CCOCC3)cccc2C(=O)N([C@H](C)CO)C[C@H]1C`?
Vaccinia stage: inactive

How did Cc1ccc(S(=O)(=O)Nc2ccc3c(c2)CC(=O)N([C@H](C)CO)C[C@H](C)[C@H](CN(C)C(=O)Nc2c(C)noc2C)O3)cc1 do in these assays?
Vaccinia stage: inactive

Assay outcomes as filed in PubChem BioAssay.
